# Source: the supplement of paper PMC8728848
# The entries come from a sample that favours the strongest signals as a whole.
# Columns and labels:
# Assay in all cases: glycan array binding signal (z-score within array); higher = stronger binding
# Details in all cases: glycan notation: IUPAC condensed, linker removed
# [1] = molecular target: Fuc(a1-2)Gal(b1-3)GlcNAc(b1-2)Man(a1-3)[Fuc(a1-2)Gal(b1-3)GlcNAc(b1-2)Man(a1-6)]Man(b1-4)GlcNAc(b1-4)[Fuc(a1-6)]GlcNAc
# Method in brief: (§1)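 Arrays were curated from the Consortium for Functional Glycomics database, 3228 in total, and kept only where the protein sequence was available. Binding is expressed as a within-array Z-score. This score was averaged across arrays of the same protein sequence at different concentrations or buffers and across linkers, and negative values can be read as non-binding.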
# [2] = molecular target: Fuc(a1-2)Gal(b1-3)GlcNAc(b1-3)Gal(b1-4)Glc
# Method in brief: as §1
# [3] = molecular target: Fuc(a1-2)Gal(b1-4)GlcNAc(b1-2)Man(a1-3)[Fuc(a1-2)Gal(b1-4)GlcNAc(b1-2)Man(a1-6)]Man(b1-4)GlcNAc(b1-4)[Fuc(a1-6)]GlcNAc
# Method in brief: as §1
# [4] = molecular target: Fuc(a1-2)Gal(b1-4)[Fuc(a1-3)]GlcNAc(b1-3)Gal(b1-4)[Fuc(a1-3)]GlcNAc(b1-3)Gal(b1-4)[Fuc(a1-3)]GlcNAc
# Method in brief: as §1
# [5] = molecular target: Fuc(a1-2)[Gal(a1-3)]Gal(b1-3)GlcNAc(b1-2)Man(a1-3)[Fuc(a1-2)[Gal(a1-3)]Gal(b1-3)GlcNAc(b1-2)Man(a1-6)]Man(b1-4)GlcNAc(b1-4)[Fuc(a1-6)]GlcNAc
# Method in brief: as §1
# [6] = molecular target: Fuc(a1-2)[Gal(a1-3)]Gal(b1-4)GlcNAc
# Method in brief: as §1
# [7] = molecular target: Fuc(a1-2)[Gal(a1-3)]Gal(b1-4)GlcNAc(b1-3)[Fuc(a1-2)[Gal(a1-3)]Gal(b1-4)GlcNAc(b1-6)]GalNAc
# Method in brief: as §1
# [8] = molecular target: Fuc(a1-2)[Gal(a1-3)]Gal(b1-4)GlcNAc(b1-6)GalNAc
# Method in brief: as §1
# [9] = molecular target: Fuc(a1-2)[GalNAc(a1-3)]Gal(b1-3)GalNAc(b1-3)Gal(a1-4)Gal(b1-4)Glc
# Method in brief: as §1
# [10] = molecular target: Fuc(a1-2)[GalNAc(a1-3)]Gal(b1-4)GlcNAc(b1-3)GalNAc
# Method in brief: as §1
# [11] = molecular target: Fuc(a1-3)[Gal(b1-4)]GlcNAc(b1-3)Gal(b1-4)[Fuc(a1-3)]GlcNAc(b1-3)Gal(b1-4)[Fuc(a1-3)]GlcNAc
# Method in brief: as §1
# [12] = molecular target: Fuc(a1-3)[Gal3S(b1-4)]GlcNAc6S
# Method in brief: as §1
# Fuc(b1-3)GlcNAc = molecular target: Fuc(b1-3)GlcNAc
# Method in brief: as §1
# [13] = molecular target: Gal(a1-3)Gal(b1-3)GlcNAc(b1-2)Man
# Method in brief: as §1
# [14] = molecular target: Gal(a1-3)Gal(b1-3)GlcNAc(b1-2)Man(a1-3)[Gal(a1-3)Gal(b1-3)GlcNAc(b1-2)Man(a1-6)]Man(b1-4)GlcNAc(b1-4)GlcNAc
# Method in brief: as §1
# Gal(b1-3)GlcNAc(b1-2)Man = molecular target: Gal(b1-3)GlcNAc(b1-2)Man
# Method in brief: as §1
# [15] = molecular target: Gal(b1-3)GlcNAc(b1-2)[Gal(b1-3)GlcNAc(b1-6)]Man(a1-6)[Gal(b1-3)GlcNAc(b1-2)Man(a1-3)]Man(b1-4)GlcNAc(b1-4)GlcNAc
# Method in brief: as §1
# [16] = molecular target: Gal(b1-3)GlcNAc(b1-3)Gal(b1-4)[Fuc(a1-3)]GlcNAc
# Method in brief: as §1
# [17] = molecular target: Gal(b1-3)GlcNAc(b1-3)GalNAc
# Method in brief: as §1
# Gal(b1-4)GlcNAc(b1-2)Man = molecular target: Gal(b1-4)GlcNAc(b1-2)Man
# Method in brief: as §1
# [18] = molecular target: Gal(b1-4)GlcNAc(b1-2)Man(a1-3)[Gal(b1-4)GlcNAc(b1-2)Man(a1-6)][GlcNAc(b1-4)]Man(b1-4)GlcNAc(b1-4)[Fuc(a1-6)]GlcNAc
# Method in brief: as §1
# [19] = molecular target: Gal(b1-4)GlcNAc(b1-2)[Gal(b1-4)GlcNAc(b1-6)]Man(a1-6)[GlcNAc(b1-4)][Gal(b1-4)GlcNAc(b1-2)Man(a1-3)]Man(b1-4)GlcNAc(b1-4)GlcNAc
# Method in brief: as §1
# [20] = molecular target: Gal(b1-4)GlcNAc(b1-3)Gal(b1-4)Glc
# Method in brief: as §1
# [21] = molecular target: Gal(b1-4)GlcNAc(b1-3)Gal(b1-4)GlcNAc(b1-2)[Gal(b1-4)GlcNAc(b1-3)Gal(b1-4)GlcNAc(b1-6)]Man(a1-6)[Gal(b1-4)GlcNAc(b1-3)Gal(b1-4)GlcNAc(b1-2)Man(a1-3)]Man(b1-4)GlcNAc(b1-4)GlcNAc
# Method in brief: as §1
# [22] = molecular target: Gal(b1-4)GlcNAc(b1-3)Gal(b1-4)GlcNAc(b1-3)Gal(b1-4)GlcNAc(b1-2)Man(a1-3)[Gal(b1-4)GlcNAc(b1-3)Gal(b1-4)GlcNAc(b1-3)Gal(b1-4)GlcNAc(b1-2)Man(a1-6)]Man(b1-4)GlcNAc(b1-4)[Fuc(a1-6)]GlcNAc
# Method in brief: as §1
# [23] = molecular target: Gal(b1-4)GlcNAc(b1-3)Gal(b1-4)GlcNAc(b1-3)Gal(b1-4)GlcNAc(b1-3)Gal(b1-4)GlcNAc(b1-2)[Gal(b1-4)GlcNAc(b1-3)Gal(b1-4)GlcNAc(b1-3)Gal(b1-4)GlcNAc(b1-3)Gal(b1-4)GlcNAc(b1-6)]Man(a1-6)[Gal(b1-4)GlcNAc(b1-3)Gal(b1-4)GlcNAc(b1-3)Gal(b1-4)GlcNAc(b1-3)Gal(b1-4)GlcNAc(b1-2)Man(a1-3)]Man(b1-4)GlcNAc(b1-4)[Fuc(a1-6)]GlcNAc
# Method in brief: as §1
# [24] = molecular target: Gal(b1-4)GlcNAc(b1-3)Gal(b1-4)GlcNAc(b1-3)Gal(b1-4)GlcNAc(b1-3)Gal(b1-4)GlcNAc(b1-3)Gal(b1-4)GlcNAc(b1-2)Man(a1-3)[Gal(b1-4)GlcNAc(b1-3)Gal(b1-4)GlcNAc(b1-3)Gal(b1-4)GlcNAc(b1-3)Gal(b1-4)GlcNAc(b1-3)Gal(b1-4)GlcNAc(b1-2)Man(a1-6)]Man(b1-4)GlcNAc(b1-4)[Fuc(a1-6)]GlcNAc
# Method in brief: as §1
binder,measurement,setting,value
Aap lectin (Staphylococcus epidermidis) (protein) VNLNYSSPFMSLLSMPADSSSNNTKNTIDIPPTTVKGRDNYDFYGRVDIESNPTDLNATNLTRYNYGQPPGTTTAGAVQFKNQVSFDKDFDFNIRVANNRQSNTTGADGWGFMFSKKDGDDFLKNGGILREKGTPSAAGFRIDTGYYNNDPLDKIQKQAGQGYRGYGTFVKNDSQGNTSKVGSGTPSTDFLNYADNTTNDLDGKFHGQKLNNVNLKYNASNQTFTATYAGKTWTATLSELGLSPTDSYNFLVTSS,glycan array binding signal (z-score),[1],2.87
same,glycan array binding signal (z-score),[2],-0.68
same,glycan array binding signal (z-score),[3],-0.829
same,glycan array binding signal (z-score),[4],-0.534
same,glycan array binding signal (z-score),[5],3.02
same,glycan array binding signal (z-score),[6],3.04
same,glycan array binding signal (z-score),[7],2.98
same,glycan array binding signal (z-score),[8],-0.267
same,glycan array binding signal (z-score),[9],-0.573
same,glycan array binding signal (z-score),[10],0.8
same,glycan array binding signal (z-score),[11],0.476
same,glycan array binding signal (z-score),[12],-0.816
same,glycan array binding signal (z-score),Fuc(b1-3)GlcNAc,0.487
same,glycan array binding signal (z-score),[13],2.18
same,glycan array binding signal (z-score),[14],2.88
same,glycan array binding signal (z-score),Gal(b1-3)GlcNAc(b1-2)Man,3.17
same,glycan array binding signal (z-score),[15],-0.728
same,glycan array binding signal (z-score),[16],-0.351
same,glycan array binding signal (z-score),[17],0.183
same,glycan array binding signal (z-score),Gal(b1-4)GlcNAc(b1-2)Man,3
same,glycan array binding signal (z-score),[18],0.361
same,glycan array binding signal (z-score),[19],-0.475
same,glycan array binding signal (z-score),[20],0.463
same,glycan array binding signal (z-score),[21],-0.781
same,glycan array binding signal (z-score),[22],2.92
same,glycan array binding signal (z-score),[23],0.345
same,glycan array binding signal (z-score),[24],0.727
